# Measured values from PubChem BioAssay AID1347417 (National Center for Advancing Translational Sciences (NCATS), 2020).
# Among all 120,000 compounds or so, about 5,300 (4.4%) were called active. Entries that show only a call come without a potency. Roughly 22% stayed inconclusive and do not appear here. Calls follow the shape of the dose curve; as a rule, active = well fitted inhibition curve with a large enough effect; inconclusive = small, poorly fitted or top-dose-only effect; inactive = no such curve, though single readings can be large or run the other way. The sample as a whole holds a higher share of actives than the screen did.
# Assay: qHTS Primary assay for Inhibitors of Plasmodium falciparum Dd2 growth in vitro; also: nearly all actives have a fitted effect of over 65% in size
# Conditions: P. falciparum Dd2 growth, SYBR Green, 72 h; series mostly up to 28.9 µM
# Method in brief: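 Readout: SYBR Green fluorescence, 485 nm excitation, 535 nm emission, after ~16 h lysis at 37C. Before that, Dd2-infected red cells (2.5% hematocrit) grew 72 h with compound, 29 uM top final concentration.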
# Potency is read from the fitted curve at half-maximal effect.
Compound,Potency,"activity, negative = inhibition"
CC(C)c1csc(CN2CCN(c3ncccc3C#N)CC2)n1,inactive,–
Cc1ccc([C@@H]2CN(C(=O)c3ccco3)[C@@H]3C4CCN(CC4)[C@@H]32)cc1,inactive,–
CC#CCn1cc2c3c(cccc31)[C@H](CC(C)C)N[C@H](C(=O)NCc1ccccc1OC)C2,inactive,–
COCCCNc1nc2c(S(=O)(=O)c3ccc(C(C)C)cc3)nnn2c2ccccc12,inactive,–
CN(C)C[C@@H]1CN(C(=O)c2ccc3c(c2)OCC(=O)N3)C[C@@H]1CO,inactive,–
COC(=O)c1cccc(NC(=O)N2CCC3(CCC(=O)N(Cc4ccccc4)CC3)CC2)c1,inactive,–
Cc1ccc(-c2cn3c(n2)sc2cc(C(=O)NCc4cccs4)ccc23)c(C)c1,11.2 µM (active),–
COc1ccccc1CN1CCC(CNC(=O)c2cnn(-c3ccccc3Cl)c2C2CCN(C(=O)OC(C)(C)C)CC2)CC1,2.51 µM (active),–
O=C(Cc1cccs1)N1CCCCCC1c1nc(C2CC2)no1 (stereo not given),inactive,–
Cc1cccc(C(=O)N2CCC(OC3CCN(Cc4ccccc4)CC3)CC2)c1,3.98 µM (active),–
CCN1CCN(c2ncc3c(n2)CC(c2ccccc2O)CC3=O)CC1 (stereo not given),8.91 µM (active),–
O=C1Nc2ccccc2CC12CCN2Cc1cncs1 (stereo not given),inactive,–
OCc1cccc(-c2cc(C3=CCOCC3)c3cncn3c2)c1,–,-13.5% [at 44.1 µM] (inactive)
COc1ccc(-c2cc(N3CCCN(C(=O)c4ccc(OC)cc4C)CC3)n[nH]2)cc1,inactive,–
CCOc1ccc(C(=O)N2CCCN(C(=O)C3CC3)c3ccccc32)cc1,inactive,–
COc1c(F)cccc1CN1CCOc2cc([S+](=O)([O-])N(C)C)ccc2C1,inactive,–
c1ccc(CN2CCNc3cc(NCc4cccnc4)ncc3C2)cc1,inactive,–
COc1cccc(C(=O)N2CCC(N3CCCCCC3=O)CC2)c1,inactive,–
Cn1nc2n(c1=O)CCN(C(=O)C1CC=CCC1)CC2 (stereo not given),inactive,–
CN(C)C[C@@H]1CN(Cc2ccccn2)C[C@H]1NC(=O)c1cc(Cl)ccc1F,inactive,–
COCCN1CC[C@H]2CN(C(=O)Cc3ccc(OC)cc3)CC[C@H]2CC1=O,inactive,–
CC(C)c1nc2c(c(-c3ccc(O)cc3)n1)CN(C(=O)Nc1ccccc1)CC2,inactive,–
COCCN1CCC(N2CCN(C(=O)c3cc(F)cc(F)c3)CC2)C1=O (stereo not given),inactive,–
Cc1ccc(NC(=O)CC2=C3CCCCC3NC2=O)cc1 (stereo not given),inactive,–
NCc1ccc(-c2cncnc2)cc1,inactive,–
